Reference: PubChem BioAssay AID686959 (The Scripps Research Institute Molecular Screening Center, 2013)
Active and inactive are the calls of the source. No cut-off is given here; in the data, nearly all actives have IC50 up to about 8.1 µM.

Assay: binders of r(CAG) RNA repeats, dose response, biochemical, fluorescence (AID 686959)
Details: r(CAG) RNA repeat binding

IC50, active:
O=c1[nH]n2c(=O)c3c([nH]c2c1N=Nc1cccc(Cl)c1)CCC3 2.33 µM
N#CC(C#N)=C(Nc1ccc(F)cc1)SCc1cccc(Br)c1 7.57 µM
COc1ccc2nc(N3C(=O)C(O)=C(C(=O)c4ccco4)C3c3ccc(OC)c(OC)c3)sc2c1 (centres undefined) 2.04 µM
Cc1ccc2c(c1)c(N=Nc1cccc(C(=O)O)c1)c(O)n2C 5.07 µM
O=C(C1=C(O)C(=O)N(c2nc3ccc(Cl)cc3s2)C1c1ccco1)c1ccco1 (centres undefined) 0.987 µM
N#CC1=C(S)N(c2ccccc2)C(c2ccc(-c3cc(Cl)ccc3Cl)o2)NC1=O (centres undefined) 1.47 µM
Oc1ccc(/C=N/Nc2ccnc3cc(Cl)ccc23)c(O)c1O 2.5 µM
COc1ccc(Cn2c(O)c(/C=N/NC(=O)c3cccnc3)c3ccccc3c2=O)cc1 3.07 µM
N/C(=N\N=C\c1cccs1)SC1CC(=O)N(c2ccc(Br)cc2)C1=O (centres undefined) 8.27 µM
Cc1cc(N2C(=O)C(O)=C(C(=O)c3cc4ccccc4o3)C2c2cccc(Cl)c2)no1 (centres undefined) 1.19 µM
O=C(O)CCCCCn1c(O)c(C=C2N=c3ccccc3=N2)sc1=S 3.87 µM
CCc1nnc(NS(=O)(=O)c2ccc(N/C=C/C(=O)c3ccc(C)cc3)cc2)s1 1.9 µM
COc1cc(/C=C2\C(=O)N(c3ccc(NC(C)=O)cc3)N=C2c2ccccc2)ccc1O 2.9 µM
O=C(O)c1ccc(N2C(=O)CC(SC(=NCc3ccc4c(c3)OCO4)Nc3ccc(F)cc3)C2=O)cc1 (centres undefined) 2.89 µM
CCCOc1cccc(C2C(C(=O)c3ccc(C)o3)=C(O)C(=O)N2c2nc(C)c(C(C)=O)s2)c1 (centres undefined) 4.06 µM
CC1=NN(C(N)=S)C(=O)C1N=Nc1c(Br)cc(Br)cc1Br (centres undefined) 5.73 µM
CC1=C(C#N)c2nc(N)c(C#N)c(C)c2/C1=C\c1ccc(-c2ccccc2C(=O)O)o1 2.57 µM
CC(C)c1ccc(C2c3[nH]c4ccccc4c3C[C@H]3C(=O)N(c4ccccc4C(=O)N4CCC[C@@H]4C(=O)O)C(=O)N23)cc1 (some centres undefined) 2.84 µM
CC(=O)C1=C(O)C(=O)N(c2cc(C(C)(C)C)on2)C1c1ccc(Br)cc1 (centres undefined) 2.49 µM
Cc1ccc2nc(N3C(=O)C(O)=C(C(=O)c4ccco4)C3c3ccc(C)o3)sc2c1 (centres undefined) 0.624 µM
N#CC1=C(N)n2c(s/c(=C\c3ccco3)c2=O)=C(C#N)C1c1ccco1 (centres undefined) 5.38 µM
CCCOc1ccc(N2C(=O)CC(S/C(N)=N/N=C(\C)c3cccs3)C2=O)cc1 (centres undefined) 7.76 µM
Cc1noc(NS(=O)(=O)c2ccc(NC(=O)COc3ccc(Cl)cc3Cl)cc2)c1C 2.83 µM
N#C/C(C(=O)Nc1ccc(Cl)cc1)=C(/S)Nc1ccccc1 6.14 µM
COC(=O)c1sc(N2C(=O)C(O)=C(C(=O)c3ccc(C)o3)C2c2ccc([N+](=O)[O-])cc2)nc1C (centres undefined) 0.636 µM
CC(C)c1ccc(C2c3[nH]c4ccccc4c3C[C@H]3C(=O)N(c4ccccc4C(=O)N4CCC[C@H]4C(=O)O)C(=O)N23)cc1 (some centres undefined) 3.35 µM
C/C(=N\N=C(/N)SC1CC(=O)N(c2cccc(Cl)c2)C1=O)c1cccs1 (centres undefined) 5.19 µM
CCOC(=O)C1=C(C)NC(SCc2cc(=O)[nH][nH]2)=C(C#N)C1c1cccs1 (centres undefined) 7.4 µM
C=CCOc1c(OC)cc(/C=N/Nc2cccc(C(=O)O)c2)c(Br)c1Br 2.28 µM
